We go through 10 molecules from PubChem BioAssay (Tox21).

A short description of test [1]: qHTS RealTime-Glo MT Cell Viability Assay in HEK293 cells - 16 hour (AID 1224872). Further: potency means the concentration at half of the fitted maximal effect; nearly all actives have a fitted effect of over 50% in size. The essentials: (§1)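 HEK293 cells were seeded at 600 cells/well together with NanoLuc luciferase and cell-permeant prosubstrate, preincubated 5 h at 37 C/5% CO2, then given compound in DMSO by pintool. Luminescence from viable-cell prosubstrate reduction was read repeatedly over 40 h.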

A short description of test [2]: qHTS RealTime-Glo MT Cell Viability Assay in HEK293 cells - 40 hour (AID 1224874). Further: nearly all actives have a fitted effect of over 50% in size. Further: potency means the concentration at half of the fitted maximal effect. On max response: on the % scale 0 is the no-effect control and ±100 the full control effect. The conditions noted are these: RealTime-Glo luminescence; max response: stronger effect = lower value. The essentials:
(§2)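 600 HEK293 cells per well, dispensed already mixed with RealTime-Glo MT reagents. Compound dosing came 5 h later. The same wells were read for luminescence at 0, 8, 16, 24, 32 and 40 h of exposure at 37 C.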

Test [3] in a line: A CellTox Green Cytotoxicity Assay to monitor cytotoxicity in HepG2 cells - 16 hour (AID 1224876). Further: nearly all actives have a fitted effect of over 45% in size. Further: potency means the concentration at half of the fitted maximal effect. The method, boiled down: (§3)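 First, HepG2 cells (600/well) mixed with reagent were plated; second, after 5 h at 37 C they received compounds via pintool; third, fluorescence was measured at 0 h through 40 h at 8 h intervals.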
The nature of test [4]: A CellTox Green Cytotoxicity Assay to monitor cytotoxicity in HepG2 cells - 24 hour (AID 1224878). Further: nearly all actives have a fitted effect of over 45% in size. Further: potency means the concentration at half of the fitted maximal effect. On Cytotoxicity: on the % scale 0 is the no-effect control and ±100 the full control effect. The method, boiled down:
as §3

Test [5] can be described thus: A CellTox Green Cytotoxicity Assay to monitor cytotoxicity in HepG2 cells - 40 hour (AID 1224879). Further: nearly all actives have a fitted effect of over 40% in size. Further: potency means the concentration at half of the fitted maximal effect. The essentials:
as §3

Test [6] in a line: qHTS RealTime-Glo MT Cell Viability Assay in HEK293 cells - 0 hour (AID 1224880). Further: top concentration of the series differs between compounds; on the % scale 0 is the no-effect control and ±100 the full control effect; nearly all actives have a fitted effect of over 45% in size. The essentials: as §2
Test [7] is described as follows: A CellTox Green Cytotoxicity Assay to monitor cytotoxicity in HEK293 cells - 32 hour (AID 1224881). Further: nearly all actives have a fitted effect of over 40% in size. Further: potency means the concentration at half of the fitted maximal effect. The essentials: (§4)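 Dead-cell fluorescence measured kinetically: asymmetric cyanine dye, HEK293, 600 cells/well, 5 h settle, 23 nL cpd/DMSO, 37 C, reads 0–40 h every 8 h.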
Test [8] can be described thus: A CellTox Green Cytotoxicity Assay to monitor cytotoxicity in HepG2 cells - 0 hour (AID 1224882). Further: on the % scale 0 is the no-effect control and ±100 the full control effect; nearly all actives have a fitted effect of over 35% in size. The essentials:
as §3

Test [9] in a line: A CellTox Green Cytotoxicity Assay to monitor cytotoxicity in HepG2 cells - 32 hour (AID 1224883). Further: nearly all actives have a fitted effect of over 50% in size. Further: potency means the concentration at half of the fitted maximal effect. The essentials:
as §3

Test [10] can be described thus: A CellTox Green Cytotoxicity Assay to monitor cytotoxicity in HEK293 cells - 8 hour (AID 1224884). Further: nearly all actives have a fitted effect of over 35% in size. Further: potency means the concentration at half of the fitted maximal effect. The essentials:
as §4

A short description of test [11]: qHTS RealTime-Glo MT Cell Viability Assay in HEK293 cells - 24 hour (AID 1224886). Further: nearly all actives have a fitted effect of over 50% in size. Further: potency means the concentration at half of the fitted maximal effect. The method, boiled down:
as §1

Test [12] is described as follows: qHTS assay to identify small molecule antagonists of the estrogen receptor alpha (ER-alpha) signaling pathway using the BG1 cell line in the presence of 0.1 nM 17-beta-estradiol - cell viability counter screen (AID 1259241). Further: on the % scale 0 is the no-effect control and ±100 the full control effect; nearly all actives have a fitted effect of over 40% in size. The essentials: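 CellTiter-Fluor read (30 min, 37C) on ER-alpha/ERE-luc VM7Luc4E2 cells; 22 hr compound treatment; agonist 0.1 nM E2 final; same-well multiplex.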

A short description of test [13]: qHTS RealTime-Glo MT Cell Viability Assay in HepG2 cells - 8 hour (AID 1224873). Further: on the % scale 0 is the no-effect control and ±100 the full control effect; nearly all actives have a fitted effect of over 55% in size. The method, boiled down: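 HepG2 cells mixed with RealTime-Glo MT reagents (NanoLuc plus cell-permeant prosubstrate) were seeded at 600 cells/well, incubated 5 h at 37 C/5% CO2, then pinned with compounds in DMSO; nonlytic luminescence tracked viability during 40 h treatment.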
Test [14] can be described thus: A CellTox Green Cytotoxicity Assay to monitor cytotoxicity in HEK293 cells - 24 hour (AID 1224875). Further: nearly all actives have a fitted effect of over 45% in size. Further: potency means the concentration at half of the fitted maximal effect. The method, boiled down: as §4
Test [15] in a line: qHTS RealTime-Glo MT Cell Viability Assay in HepG2 cells - 32 hour (AID 1224877). Further: nearly all actives have a fitted effect of over 55% in size. Further: potency means the concentration at half of the fitted maximal effect. The method, boiled down:
(§5)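 HepG2 cells were seeded at 600 cells/well together with NanoLuc luciferase and a cell-permeant prosubstrate, preincubated 5 h at 37 C/5% CO2, then pin-dosed with compounds in DMSO. Nonlytic luminescence from viable cells was read at each time point.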

Test [16] is described as follows: qHTS RealTime-Glo MT Cell Viability Assay in HepG2 cells - 16 hour (AID 1224885). Further: nearly all actives have a fitted effect of over 50% in size. Further: potency means the concentration at half of the fitted maximal effect. The essentials: as §5
Test [17] in a line: qHTS RealTime-Glo MT Cell Viability Assay in HEK293 cells - 8 hour (AID 1224887). Further: nearly all actives have a fitted effect of over 50% in size. Further: potency means the concentration at half of the fitted maximal effect. The method, boiled down: as §2
Test [18] is described as follows: A CellTox Green Cytotoxicity Assay to monitor cytotoxicity in HEK293 cells - 16 hour (AID 1224888). Further: nearly all actives have a fitted effect of over 35% in size. Further: potency means the concentration at half of the fitted maximal effect. The essentials:
as §4

Test [19] can be described thus: qHTS RealTime-Glo MT Cell Viability Assay in HepG2 cells - 0 hour (AID 1224889). The essentials: as §5
Test [20] can be described thus: A CellTox Green Cytotoxicity Assay to monitor cytotoxicity in HepG2 cells - 8 hour (AID 1224890). Further: nearly all actives have a fitted effect of over 45% in size. Further: potency means the concentration at half of the fitted maximal effect. The essentials:
as §3

Values without a mark were called inactive. Results filed as inconclusive are left out. The source made the active and inactive calls. The call rests on the fitted dose curve; in most records, active means well fitted curve in the direction sought with a large enough effect in the repeat runs; inconclusive means weak or mixed curves; inactive means no such curve, though single readings can be large; an effect the other way counts as inactive or inconclusive.

As for `CC(C(O)c1ccccc1)N(C)CCOC(c1ccccc1)c1ccccc1` (stereo not given), the Potency in test [1] was 21.3 µM (active); in test [2], 23.9 µM (active); in test [3], 23.9 µM (active); in test [4], 26.8 µM (active); in test [5] it was 26.8 µM (active); in [7] it was 26.8 µM (active). Further, the Potency in [9] was 26.8 µM (active); in test [11] it was 21.3 µM (active). The Potency entry in [6], in [8], in test [10] and in test [12] was “inactive” each time.
As to `Clc1ccccc1CN1CCc2sccc2C1`, the Potency result in test [13], in test [14], in test [3], in [15], in test [4] and in [5] was “inactive” each time. Also, the Potency result in test [6], in test [7], in [8], in [9], in [10] and in [16] was “inactive” each time. Moreover, the Potency entry in [17], in [18], in [19], in test [20] and in [12] was “inactive” throughout. For the same molecule, in [2], the max response is -22.8%.
In the case of `CNCC[C@H](Oc1cccc2ccccc12)c1cccs1`, the Potency in test [1] was 23.9 µM (active); in test [2], 23.9 µM (active); in test [3], 23.9 µM (active); in test [15] it was 21.3 µM (active); in test [4] it was 21.3 µM (active); in [5], 19 µM (active). In addition, the Potency was 19 µM (active) in test [9], 23.9 µM (active) in [16] and 23.9 µM (active) in [11]. Moreover, the Potency entry in test [8] and in [12] was “inactive” throughout.
As for `CN(C)CCCN1c2ccccc2Sc2ccc(C(F)(F)F)cc21`, the Potency is 19 µM (active) in test [1]; 23.9 µM (active) in [2]; 23.9 µM (active) in test [3]; 23.9 µM (active) in [4]; 23.9 µM (active) in test [5]; 23.9 µM (active) in test [9]. Besides, the Potency in test [11] and in test [17] was 21.3 µM (active) each time. Besides, the Potency result in [8], in [10] and in test [18] was “inactive” throughout.
With `CCc1cccc(CC)c1NC(=O)C(=O)O`, the Potency entry in [13], in test [3], in [15], in [4], in [5] and in [6] was “inactive” in each case. For the same molecule, the Potency entry in test [7], in [8], in test [9], in [10], in test [16] and in test [11] was “inactive” in each case. Further, the Potency result in [17], in test [19], in test [20] and in test [12] was “inactive” each time. In [2], the max response is 9.15%.
As for `C=CC(C)(CCC=C(C)C)OC(=O)/C=C/c1ccccc1` (stereo not given), the Potency entry in [13], in test [15], in test [6], in test [16], in test [11] and in test [17] was “inactive” each time. Also, the Potency result in [19] and in test [12] was “inactive” throughout. For the same molecule, in [2], the max response was -2.78%. The Potency is 27.5 µM (active) in [14]; 38.9 µM (active) in [4]; 43.6 µM (active) in [5]; 38.9 µM (active) in test [7]; 43.6 µM (active) in test [9]; 38.9 µM (active) in test [10]. Further, the results for the Potency in test [18] and in test [20] were 27.5 µM (active) and 43.6 µM (active), respectively.
With `CC1=C(/C=C/C(C)=C/C=C/C(C)=C\C=O)C(C)(C)CCC1`, the Potency result in [13], in [3], in test [15], in test [4], in test [6] and in [8] was “inactive” in each case. Moreover, the Potency entry in test [9], in test [10], in test [16], in [17], in test [19] and in test [20] was “inactive” in each case. In [12], the Potency entry was “inactive”. Moreover, the Potency in test [2] is 46.4 µM (active).
As to `Cc1cncc(C)c1`, the Potency result in test [13], in test [3], in test [15], in [4], in [5] and in test [6] was “inactive” in each case. Besides, the Potency entry in test [8], in test [9], in test [10], in [16], in [17] and in test [19] was “inactive” each time. Also, the Potency entry in [20] and in test [12] was “inactive” each time. Also, the max response in test [2] is 0.584%.
With `CC1(C)COCN1`, the Potency result in [13], in test [3], in test [15], in test [4], in test [5] and in [6] was “inactive” each time. The Potency entry in test [9], in [10], in [16], in [11], in [17] and in [19] was “inactive” in each case. The Potency result in test [20] and in test [12] was “inactive” in each case. Further, the max response in [2] was -0.12%.
In the case of `Nc1cc(Cl)c([N+](=O)[O-])cc1O`, the Potency result in [13], in [14], in test [3], in test [15], in test [4] and in test [5] was “inactive” in each case. Besides, the Potency result in [6], in test [7], in [8], in test [9], in test [10] and in test [16] was “inactive” throughout. Moreover, the Potency entry in test [18], in [19] and in test [20] was “inactive” in each case.
